From PubChem BioAssay
Activity calls are given as the source filed them.

How the values were obtained:
[1] = optical density shifts of acrAB sulA E. coli – strain DRC41, OD650, 48 h, E. coli filamentation inducer project, primary screen (AID 1152); settings: higher = more signal, called active from +8 up or from −8 down;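 note: E. coli MC1000 strain DRC41 lacking acrAB efflux pump and sulA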
[2] = probe aLefty1 binding on compound microarray – biochemical, small-molecule microarray, 635/667 nm fluorescence, primary screen (AID 1153); settings: higher = more signal;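 note: score merges spot fluorescence with signal-to-noise ratio from the scanned slide images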
[3] = plasmodial surface anion channel blockers, osmotic lysis – cell-based, P. falciparum Indochina, OD700, 1 h, primary screen (AID 1154); settings: P. falciparum Indochina infected RBC osmotic lysis, higher = more signal, called active from +8 up or from −8 down
[4] = plasmodial surface anion channel blockers, osmotic lysis – cell-based, P. falciparum Indochina, OD700, 2 h, primary screen (AID 1155);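 note: lysis reports solute entry through the parasite surface anion channel PSAC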; settings: P. falciparum Indochina infected erythrocytes, higher = more signal, called active from +8 up or from −8 down
[5] = changes in parasitized red cell lysis, either direction – P. falciparum Indochina, OD700, 3 h, PSAC antagonist project, primary screen (AID 1156); settings: P. falciparum-infected erythrocytes, osmotic lysis, higher = more signal, called active from +8 up or from −8 down
[6] = plasmodial surface anion channel blockers, osmotic lysis – cell-based, P. falciparum Indochina, OD700, 18 h, primary screen (AID 1157); settings: P. falciparum Indochina infected erythrocytes, osmotic lysis OD700, 18 h; higher = more signal, called active from +8 up or from −8 down
[7] = S6 kinase pathway phospho-S6 level changes – cell-based, A549, cytoblot, luminescence, serum-stimulated, primary screen (AID 1158); settings: 5 h, higher = more signal;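 note: serum-stimulated A549 lung adenocarcinoma cells; signal is phosphorylated S6 detected by cytoblot immunostaining with HRP secondary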
[8] = target: NADPH oxidase 2 (Homo sapiens) (UniProt P04839); assay: compounds shifting NOX2 Amplex Red fluorescence – cell-based, HEK293-NOX2, PMA-stimulated, NOX inhibitor project, primary screen (AID 1159); settings: 45 min, higher = more signal, called active from +8 up or from −8 down; note: test concentration not given here
Chain of NADPH oxidase 2 (Homo sapiens) (P04839 whole entry, looked up): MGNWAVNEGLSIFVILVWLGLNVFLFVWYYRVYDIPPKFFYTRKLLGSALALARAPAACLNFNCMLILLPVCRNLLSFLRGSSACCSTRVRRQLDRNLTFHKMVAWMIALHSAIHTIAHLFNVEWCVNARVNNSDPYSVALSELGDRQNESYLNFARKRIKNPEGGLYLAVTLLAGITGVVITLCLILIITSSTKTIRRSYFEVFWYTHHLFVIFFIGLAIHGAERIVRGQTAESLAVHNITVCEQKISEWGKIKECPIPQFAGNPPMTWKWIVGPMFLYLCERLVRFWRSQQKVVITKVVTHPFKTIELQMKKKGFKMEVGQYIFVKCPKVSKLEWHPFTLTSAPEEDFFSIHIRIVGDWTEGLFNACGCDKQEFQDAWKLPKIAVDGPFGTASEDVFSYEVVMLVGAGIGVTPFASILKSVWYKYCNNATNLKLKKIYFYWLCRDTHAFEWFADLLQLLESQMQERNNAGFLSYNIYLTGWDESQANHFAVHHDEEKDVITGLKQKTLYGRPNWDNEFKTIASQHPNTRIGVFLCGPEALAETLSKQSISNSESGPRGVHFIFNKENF

[9] = target: NADPH oxidase 4 (Homo sapiens) (UniProt Q9NPH5); assay: compounds shifting NOX4 Amplex Red fluorescence – cell-based, HEK293-NOX4, tetracycline-induced, NOX inhibitor project, primary screen (AID 1160); settings: HEK293-NOX4, Amplex Red H2O2 fluorescence, 45 min; higher = more signal, called active from +8 up or from −8 down
Chain of NADPH oxidase 4 (Homo sapiens) (Q9NPH5 whole entry, looked up): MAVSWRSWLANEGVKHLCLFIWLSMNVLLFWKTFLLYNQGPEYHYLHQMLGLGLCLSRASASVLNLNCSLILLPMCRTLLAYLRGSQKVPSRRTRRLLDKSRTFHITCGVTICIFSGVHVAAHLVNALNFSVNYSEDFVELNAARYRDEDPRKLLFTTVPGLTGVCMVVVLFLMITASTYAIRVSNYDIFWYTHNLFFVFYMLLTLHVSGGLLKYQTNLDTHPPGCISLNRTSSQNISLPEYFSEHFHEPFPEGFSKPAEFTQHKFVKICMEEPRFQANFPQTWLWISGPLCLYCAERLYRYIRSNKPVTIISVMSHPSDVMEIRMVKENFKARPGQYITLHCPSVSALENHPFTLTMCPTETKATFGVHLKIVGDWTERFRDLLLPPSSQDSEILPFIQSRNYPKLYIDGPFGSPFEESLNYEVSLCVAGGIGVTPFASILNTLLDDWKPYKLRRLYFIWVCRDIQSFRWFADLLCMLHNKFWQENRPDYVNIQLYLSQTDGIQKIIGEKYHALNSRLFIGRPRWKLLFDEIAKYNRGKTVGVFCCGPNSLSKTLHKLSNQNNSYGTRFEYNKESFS

[10] = target: NADPH oxidase 5 (Homo sapiens) (UniProt Q96PH1); assay: compounds shifting NOX5 Amplex Red fluorescence – cell-based, HEK293-NOX5, NOX inhibitor project, primary screen (AID 1161); settings: HEK293-NOX5, ionomycin, 45 min, higher = more signal
Chain of NADPH oxidase 5 (Homo sapiens) (Q96PH1 whole entry, looked up): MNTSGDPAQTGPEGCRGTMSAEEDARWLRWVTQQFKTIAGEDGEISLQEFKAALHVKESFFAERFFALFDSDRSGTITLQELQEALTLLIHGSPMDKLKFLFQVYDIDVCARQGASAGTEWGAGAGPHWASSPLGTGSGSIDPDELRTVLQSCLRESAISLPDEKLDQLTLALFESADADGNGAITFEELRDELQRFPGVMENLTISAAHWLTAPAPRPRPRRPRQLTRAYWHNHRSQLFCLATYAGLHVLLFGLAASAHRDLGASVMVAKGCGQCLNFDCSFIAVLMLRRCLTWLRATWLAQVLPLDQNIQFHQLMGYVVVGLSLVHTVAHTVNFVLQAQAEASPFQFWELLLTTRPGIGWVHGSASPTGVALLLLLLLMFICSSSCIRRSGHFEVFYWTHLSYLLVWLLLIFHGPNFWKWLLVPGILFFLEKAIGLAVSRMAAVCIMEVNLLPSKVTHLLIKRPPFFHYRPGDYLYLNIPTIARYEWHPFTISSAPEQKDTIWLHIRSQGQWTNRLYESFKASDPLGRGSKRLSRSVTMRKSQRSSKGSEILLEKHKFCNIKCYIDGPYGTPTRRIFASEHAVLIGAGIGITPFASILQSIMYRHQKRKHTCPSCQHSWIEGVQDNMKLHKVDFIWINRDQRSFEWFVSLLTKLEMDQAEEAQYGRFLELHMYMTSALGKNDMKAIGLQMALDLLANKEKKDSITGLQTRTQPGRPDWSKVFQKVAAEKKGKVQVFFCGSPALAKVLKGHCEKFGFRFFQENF

[11] = compound effects on lung adenocarcinoma cell viability – A549, calcein-AM fluorescence, 48 h, basal, profiling panel (AID 1162); settings: higher = more signal; note: test concentration not given here
[12] = compound effects on differentiated 3T3-L1 adipocyte viability – cell-based, 3T3-L1 adipocytes, calcein-AM fluorescence, 48 h, basal, profiling panel (AID 1163); settings: 3T3-L1 adipocytes viability, higher = more signal; note: test concentration not given here
[13] = compound effects on hepatocellular carcinoma cell viability – HepG2, calcein-AM fluorescence, 48 h, basal, profiling panel (AID 1164); settings: higher = more signal; note: test concentration not given here
[14] = compound effects on multiple myeloma cell viability – MM1S, calcein-AM fluorescence, 48 h, basal, profiling panel (AID 1165); settings: higher = more signal;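 note: viability of MM1S multiple myeloma cells under basal unstimulated conditions; test concentration not given here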
[15] = calcein-AM signal in unstimulated myeloma cells – cell-based, calcein-AM fluorescence, 48 h, PK04 Diversity Set, profiling panel (AID 1166); settings: RPMI8226 myeloma viability, higher = more signal;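 note: cells grown under basal conditions without added stimulus; test concentration not given here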
[16] = JC-1 mitochondrial signal, unstimulated HepG2 cells – cell-based, JC-1 fluorescence, 24 h, 100 nL compound, profiling panel (AID 1167); settings: HepG2 mitochondrial potential, higher = more signal; note: test concentration not given here
[17] = JC-1 mitochondrial signal, unstimulated adipocytes – cell-based, JC-1 fluorescence, 3T3-L1 adipocytes, 24 h, 100 nL compound, profiling panel (AID 1168); settings: JC-1 mitochondrial fluorescence, higher = more signal, called active from +8 up or from −8 down; note: test concentration not given here
[18] = JC-1 mitochondrial signal, unstimulated myeloma cells – cell-based, JC-1 fluorescence, RPMI8226, 24 h, 100 nL compound, profiling panel (AID 1169); settings: JC-1 mitochondrial potential fluorescence, higher = more signal; note: test concentration not given here
[19] = JC-1 mitochondrial signal, unstimulated MM1S myeloma – cell-based, JC-1 fluorescence, 24 h, 100 nL compound, profiling panel (AID 1170); settings: MM1S mitochondrial potential, higher = more signal; note: test concentration not given here
[20] = resazurin metabolic signal in A549 cells – cell-based, resazurin fluorescence, 24 h, PK04 Diversity Set, profiling panel (AID 1171); settings: A549 viability, higher = more signal, called active from +8 up or from −8 down; note: test concentration not given here

Row | Structure (SMILES) | z-score [1] | composite z-score [2] | z-score [3] | z-score [4] | z-score [5] | z-score [6] | z-score [7] | z-score [8] | z-score [9] | z-score [10] | z-score [11] | z-score [12] | z-score [13] | z-score [14] | z-score [15] | z-score [16] | z-score [17] | z-score [18] | z-score [19] | z-score [20]
1 | C=CCC(OC(C)=O)[C@@H]1[C@@H](N(Cc2ccc(-c3ccccc3)cc2)C(=O)c2ccc(-c3ccccc3)cc2)c2cc(OCCCO)ccc2N1C(=O)Cc1ccc(OC)cc1 (stereo not given in full) | -0.685 (inactive) | 0.149 | 0.572 (inactive) | -0.402 (inactive) | -0.501 (inactive) | -0.184 (inactive) | -0.192 | -1.56 (inactive) | 1.2 (inactive) | 1.41 | -0.111 | 0.6 | 0.551 | -0.769 | -0.904 | 0.424 | -0.972 (inactive) | -0.0615 | -0.142 | 0.78 (inactive)
2 | CO[C@@H]1COC(=O)CC=C[C@@H](C)[C@H](OC)COC(=O)CC=C[C@H]1C | 0.356 (inactive) | -0.257 | -0.611 (inactive) | -0.163 (inactive) | -0.335 (inactive) | -0.0143 (inactive) | 0.711 | -0.49 (inactive) | 0.276 (inactive) | 0.586 | 0.275 | 0.793 | 1.14 | -1.03 | 0.834 | 0.692 | 0.502 (inactive) | -0.793 | 1.21 | 0.756 (inactive)
3 | CC[C@@H]1C=C(C(=O)O)[C@H](c2ccccc2)N1S(=O)(=O)c1ccc([N+](=O)[O-])cc1 | -3.21 (inactive) | -0.405 | 1.3 (inactive) | 1.01 (inactive) | 0.751 (inactive) | 1.15 (inactive) | -0.37 | 0.325 (inactive) | -0.0428 (inactive) | -0.526 | -0.353 | -0.49 | 0.271 | 0.0363 | 0.0806 | 0.414 | -0.375 (inactive) | 0.769 | -0.877 | 0.0551 (inactive)
4 | C[C@@H]1CC[C@H]2C(=O)N3CCC[C@H]3C(=O)N2[C@H]1c1ccc(Br)cc1 | 1.29 (inactive) | -0.218 | 0.338 (inactive) | -0.0391 (inactive) | 0.363 (inactive) | 0.444 (inactive) | 0.349 | 0.607 (inactive) | 0.296 (inactive) | 0.764 | 1.09 | -0.0296 | 0.0327 | 0.517 | 0.0262 | 0.412 | 1.02 (inactive) | -0.167 | 0.324 | 0.673 (inactive)
5 | C=C(COC)C(=O)CC[C@H](OC(=O)c1ccccc1-c1ccccc1C(=O)O)c1cccc(OCCO)c1 | 0.0418 (inactive) | 0.333 | 3.26 (inactive) | 1.91 (inactive) | 0.281 (inactive) | 1.36 (inactive) | 0.29 | 0.635 (inactive) | 0.112 (inactive) | -2.96 | -0.339 | -0.765 | -2.08 | -1.12 | -0.28 | -2.01 | 0.414 (inactive) | 0.231 | -0.0895 | -1.46 (inactive)
6 | C=CC[C@]1(C(=O)OC)N=C(c2ccc(OCCCO)cc2)O[C@H]1c1ccccc1CN=[N+]=[N-] | 0.919 (inactive) | 0.419 | 21.2 (active) | 4.18 (inactive) | 1.7 (inactive) | 0.786 (inactive) | 0.363 | -3.18 (inactive) | -0.411 (inactive) | -2.23 | -0.844 | 1.51 | -1.09 | -2.04 | -2.24 | -0.000782 | 0.21 (inactive) | -1.01 | 0.734 | -0.179 (inactive)
7 | CN(C)c1ccc(C(O)C2C=CC3C(=O)NC(=O)C3N2Nc2ccc(Cl)cc2Cl)cc1 (stereo not given) | -0.85 (inactive) | 0.68 | 3.51 (inactive) | 0.567 (inactive) | 1.45 (inactive) | 1.27 (inactive) | -0.645 | -1.15 (inactive) | -4.56 (inactive) | -2.72 | -0.602 | 0.117 | -0.675 | 0.463 | -0.792 | -1.26 | -1.06 (inactive) | -0.752 | 0.261 | -0.555 (inactive)
8 | CCC1=C2CN(Cc3ccccc3Br)[C@@H]([C@@H](O)Cc3ccccc3)C2C=CCC1 (stereo not given in full) | 0.625 (inactive) | -0.101 | 4.02 (inactive) | -0.96 (inactive) | -0.115 (inactive) | -1.8 (inactive) | 1.56 | -0.306 (inactive) | -4.86 (inactive) | -4.65 | 0.596 | 2.48 | 0.155 | -3.24 | -3.99 | 1.42 | -0.473 (inactive) | -0.981 | -2.18 | 1.07 (inactive)
9 | C=CCN1C(=O)[C@@]2(O[C@@H](CCn3cc([C@H](O)c4ccccc4)nn3)[C@H]([Si](C)(C)c3ccc(OC)cc3)[C@H]2C)c2cc(N3CCOC3=O)ccc21 | 1.77 (inactive) | -0.139 | 6.55 (inactive) | 0.569 (inactive) | -0.0434 (inactive) | -0.233 (inactive) | 1.67 | -0.379 (inactive) | 1.18 (inactive) | -1.67 | -0.873 | 3.06 | -1.2 | -1.81 | -1.93 | 1.09 | 1.92 (inactive) | -0.376 | 0.753 | -1.97 (inactive)
